Experimental data as given in ChEMBL document CHEMBL2218924, “A broad activity screen in support of a chemogenomic map for kinase signalling research and drug discovery” (Biochem J, 2013).

How the values were obtained:
[1] = target: T1, Ephrin type-B receptor 1 (Homo sapiens) (UniProt P54762); settings: at 10 µM
T1 sequence (whole entry): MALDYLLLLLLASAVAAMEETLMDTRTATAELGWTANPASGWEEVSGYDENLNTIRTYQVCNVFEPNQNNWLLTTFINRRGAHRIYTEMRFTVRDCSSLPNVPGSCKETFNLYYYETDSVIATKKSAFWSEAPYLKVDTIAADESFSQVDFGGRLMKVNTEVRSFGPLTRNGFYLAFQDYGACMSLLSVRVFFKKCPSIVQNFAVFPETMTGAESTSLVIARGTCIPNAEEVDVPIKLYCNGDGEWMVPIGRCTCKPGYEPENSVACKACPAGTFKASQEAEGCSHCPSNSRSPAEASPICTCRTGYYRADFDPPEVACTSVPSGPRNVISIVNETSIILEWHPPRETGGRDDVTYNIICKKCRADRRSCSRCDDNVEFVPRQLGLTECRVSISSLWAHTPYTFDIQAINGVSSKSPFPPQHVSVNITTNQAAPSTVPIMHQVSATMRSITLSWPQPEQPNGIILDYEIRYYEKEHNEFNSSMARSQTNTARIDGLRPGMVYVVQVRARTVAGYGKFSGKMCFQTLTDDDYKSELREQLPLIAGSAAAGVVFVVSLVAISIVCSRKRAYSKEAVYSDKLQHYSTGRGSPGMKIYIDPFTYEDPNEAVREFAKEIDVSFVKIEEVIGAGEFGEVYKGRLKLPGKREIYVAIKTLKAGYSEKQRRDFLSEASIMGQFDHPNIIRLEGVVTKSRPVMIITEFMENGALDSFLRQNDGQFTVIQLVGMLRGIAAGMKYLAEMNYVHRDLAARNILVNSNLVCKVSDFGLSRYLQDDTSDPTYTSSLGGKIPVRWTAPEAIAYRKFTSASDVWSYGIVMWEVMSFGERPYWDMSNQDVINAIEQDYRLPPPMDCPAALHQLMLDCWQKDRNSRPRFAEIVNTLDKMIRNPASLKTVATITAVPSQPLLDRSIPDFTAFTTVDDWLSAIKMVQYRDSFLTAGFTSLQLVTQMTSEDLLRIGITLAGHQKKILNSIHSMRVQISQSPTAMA

[2] = target: T2, Ephrin type-B receptor 3 (Homo sapiens) (UniProt P54753); settings: at 1 µM
T2 sequence (whole entry): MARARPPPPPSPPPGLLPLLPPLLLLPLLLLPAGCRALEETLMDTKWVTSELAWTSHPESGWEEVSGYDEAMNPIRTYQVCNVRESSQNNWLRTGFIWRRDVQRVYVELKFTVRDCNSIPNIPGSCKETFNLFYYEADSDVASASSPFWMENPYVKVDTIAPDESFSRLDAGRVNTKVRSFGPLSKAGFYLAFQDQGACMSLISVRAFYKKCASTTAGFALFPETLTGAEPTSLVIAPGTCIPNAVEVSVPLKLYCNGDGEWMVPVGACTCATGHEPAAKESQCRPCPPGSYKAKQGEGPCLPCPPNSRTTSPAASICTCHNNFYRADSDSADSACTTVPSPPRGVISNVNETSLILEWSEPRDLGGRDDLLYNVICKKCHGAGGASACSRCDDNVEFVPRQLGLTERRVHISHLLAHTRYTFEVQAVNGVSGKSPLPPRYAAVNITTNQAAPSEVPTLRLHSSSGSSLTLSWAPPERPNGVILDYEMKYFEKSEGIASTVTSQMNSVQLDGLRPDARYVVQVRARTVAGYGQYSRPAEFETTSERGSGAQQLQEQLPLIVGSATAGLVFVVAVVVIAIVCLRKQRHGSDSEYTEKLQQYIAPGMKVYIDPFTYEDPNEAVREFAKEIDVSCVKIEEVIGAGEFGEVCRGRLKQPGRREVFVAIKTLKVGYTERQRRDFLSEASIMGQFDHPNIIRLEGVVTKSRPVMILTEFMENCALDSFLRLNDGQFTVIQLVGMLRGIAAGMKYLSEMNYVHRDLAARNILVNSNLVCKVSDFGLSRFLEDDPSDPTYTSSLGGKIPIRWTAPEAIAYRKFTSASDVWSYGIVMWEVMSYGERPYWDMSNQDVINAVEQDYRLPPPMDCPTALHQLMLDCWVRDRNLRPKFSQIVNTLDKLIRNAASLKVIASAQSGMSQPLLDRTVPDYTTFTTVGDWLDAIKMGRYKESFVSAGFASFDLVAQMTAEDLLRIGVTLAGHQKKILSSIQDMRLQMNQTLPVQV

[3] = target: T2, Ephrin type-B receptor 3 (Homo sapiens); settings: at 10 µM
[4] = target: T3, Ephrin type-B receptor 4 (Homo sapiens) (UniProt P54760); settings: at 1 µM
T3 sequence (whole entry): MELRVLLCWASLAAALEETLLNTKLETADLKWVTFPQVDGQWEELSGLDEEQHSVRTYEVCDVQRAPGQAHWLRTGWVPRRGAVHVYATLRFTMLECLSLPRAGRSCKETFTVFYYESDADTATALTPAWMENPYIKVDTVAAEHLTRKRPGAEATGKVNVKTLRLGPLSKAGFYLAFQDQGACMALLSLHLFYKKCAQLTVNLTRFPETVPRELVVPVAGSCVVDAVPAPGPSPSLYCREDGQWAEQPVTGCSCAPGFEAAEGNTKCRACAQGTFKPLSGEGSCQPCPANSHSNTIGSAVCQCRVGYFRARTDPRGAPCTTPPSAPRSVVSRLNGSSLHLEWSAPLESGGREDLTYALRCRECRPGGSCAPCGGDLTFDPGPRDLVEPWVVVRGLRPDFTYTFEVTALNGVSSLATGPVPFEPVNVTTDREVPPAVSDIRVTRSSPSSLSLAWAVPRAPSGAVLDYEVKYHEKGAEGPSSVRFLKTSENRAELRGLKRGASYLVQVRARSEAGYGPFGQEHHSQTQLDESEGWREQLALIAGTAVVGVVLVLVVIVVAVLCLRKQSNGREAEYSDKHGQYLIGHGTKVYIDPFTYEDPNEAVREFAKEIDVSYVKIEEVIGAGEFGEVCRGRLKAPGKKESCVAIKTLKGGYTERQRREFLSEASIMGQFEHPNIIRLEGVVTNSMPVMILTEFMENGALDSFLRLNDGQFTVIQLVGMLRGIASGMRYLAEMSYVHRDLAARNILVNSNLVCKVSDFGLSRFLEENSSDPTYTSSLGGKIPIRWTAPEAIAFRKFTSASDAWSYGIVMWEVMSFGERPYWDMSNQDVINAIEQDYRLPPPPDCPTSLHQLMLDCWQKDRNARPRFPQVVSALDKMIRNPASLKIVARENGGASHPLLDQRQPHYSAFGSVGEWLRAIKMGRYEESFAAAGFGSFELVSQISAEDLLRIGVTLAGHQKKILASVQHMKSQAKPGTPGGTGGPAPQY

[5] = target: T3, Ephrin type-B receptor 4 (Homo sapiens); settings: at 10 µM
[6] = target: Receptor tyrosine-protein kinase erbB-4 (Homo sapiens) (UniProt Q15303); settings: at 1 µM
Sequence of Receptor tyrosine-protein kinase erbB-4 (Homo sapiens) (Q15303 whole entry): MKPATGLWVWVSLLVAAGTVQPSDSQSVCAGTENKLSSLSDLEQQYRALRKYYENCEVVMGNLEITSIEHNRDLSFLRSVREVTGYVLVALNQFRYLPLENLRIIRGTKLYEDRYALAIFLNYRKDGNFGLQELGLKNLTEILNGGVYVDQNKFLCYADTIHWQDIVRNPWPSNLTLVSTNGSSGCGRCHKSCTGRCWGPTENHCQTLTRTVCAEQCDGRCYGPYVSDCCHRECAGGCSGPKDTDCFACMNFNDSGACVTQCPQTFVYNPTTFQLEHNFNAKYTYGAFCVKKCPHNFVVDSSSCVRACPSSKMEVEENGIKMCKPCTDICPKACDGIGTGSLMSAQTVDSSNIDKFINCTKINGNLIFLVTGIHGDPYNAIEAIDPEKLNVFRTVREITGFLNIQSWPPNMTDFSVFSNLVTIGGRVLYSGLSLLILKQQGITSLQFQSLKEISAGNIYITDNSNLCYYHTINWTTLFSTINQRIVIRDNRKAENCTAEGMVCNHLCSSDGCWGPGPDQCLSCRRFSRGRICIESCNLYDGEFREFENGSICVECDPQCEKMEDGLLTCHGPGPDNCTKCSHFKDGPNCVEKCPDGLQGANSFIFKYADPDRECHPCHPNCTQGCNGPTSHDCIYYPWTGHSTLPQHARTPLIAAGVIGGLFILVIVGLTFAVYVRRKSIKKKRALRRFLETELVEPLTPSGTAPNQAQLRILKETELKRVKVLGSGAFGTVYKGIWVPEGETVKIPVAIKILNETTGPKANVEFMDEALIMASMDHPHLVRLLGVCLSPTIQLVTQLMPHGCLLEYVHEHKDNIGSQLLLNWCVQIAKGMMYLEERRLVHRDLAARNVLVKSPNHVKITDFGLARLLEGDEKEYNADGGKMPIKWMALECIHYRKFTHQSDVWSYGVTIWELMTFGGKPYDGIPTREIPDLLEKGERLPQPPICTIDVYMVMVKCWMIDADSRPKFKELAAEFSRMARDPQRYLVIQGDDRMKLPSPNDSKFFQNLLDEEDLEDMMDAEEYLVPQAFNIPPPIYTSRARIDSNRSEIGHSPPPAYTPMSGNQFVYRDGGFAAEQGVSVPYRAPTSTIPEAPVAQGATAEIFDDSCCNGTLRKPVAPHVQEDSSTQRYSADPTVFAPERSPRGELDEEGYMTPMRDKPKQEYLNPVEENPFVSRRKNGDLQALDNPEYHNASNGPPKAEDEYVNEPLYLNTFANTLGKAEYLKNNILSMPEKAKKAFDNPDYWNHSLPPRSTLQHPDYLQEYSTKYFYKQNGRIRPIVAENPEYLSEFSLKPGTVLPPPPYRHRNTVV

[7] = target: Receptor tyrosine-protein kinase erbB-4 (Homo sapiens) (UniProt Q15303); settings: at 10 µM
[8] = target: T4, Ephrin type-B receptor 2 (Homo sapiens) (UniProt P29323); settings: at 1 µM
T4 sequence (whole entry): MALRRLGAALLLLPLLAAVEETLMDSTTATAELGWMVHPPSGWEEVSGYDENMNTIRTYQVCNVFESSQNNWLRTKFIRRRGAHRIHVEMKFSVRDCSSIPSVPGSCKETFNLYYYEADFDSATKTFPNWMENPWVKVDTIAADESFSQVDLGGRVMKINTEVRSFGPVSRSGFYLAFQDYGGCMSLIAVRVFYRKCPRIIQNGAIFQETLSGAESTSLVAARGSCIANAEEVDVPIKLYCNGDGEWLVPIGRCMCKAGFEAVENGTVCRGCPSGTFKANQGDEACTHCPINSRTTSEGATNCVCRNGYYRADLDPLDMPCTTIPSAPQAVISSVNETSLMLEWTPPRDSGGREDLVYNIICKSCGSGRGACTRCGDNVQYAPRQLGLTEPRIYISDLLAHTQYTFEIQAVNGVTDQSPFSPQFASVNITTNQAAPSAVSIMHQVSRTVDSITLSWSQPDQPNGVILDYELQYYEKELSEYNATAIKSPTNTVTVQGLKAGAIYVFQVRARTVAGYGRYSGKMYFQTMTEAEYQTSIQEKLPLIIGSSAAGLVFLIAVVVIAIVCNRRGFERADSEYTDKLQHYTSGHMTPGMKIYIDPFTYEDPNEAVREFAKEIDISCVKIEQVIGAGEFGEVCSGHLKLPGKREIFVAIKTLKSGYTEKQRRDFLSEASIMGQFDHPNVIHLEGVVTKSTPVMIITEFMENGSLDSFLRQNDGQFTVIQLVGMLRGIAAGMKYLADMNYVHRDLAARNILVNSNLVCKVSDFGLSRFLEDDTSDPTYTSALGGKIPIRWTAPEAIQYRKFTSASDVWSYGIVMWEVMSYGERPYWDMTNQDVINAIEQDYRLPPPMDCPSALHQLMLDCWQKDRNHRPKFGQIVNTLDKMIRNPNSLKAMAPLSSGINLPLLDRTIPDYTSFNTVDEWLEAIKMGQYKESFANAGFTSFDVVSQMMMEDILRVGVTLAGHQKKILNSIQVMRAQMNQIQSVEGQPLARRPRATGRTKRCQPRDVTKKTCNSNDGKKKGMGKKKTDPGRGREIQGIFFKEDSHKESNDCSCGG

[9] = target: T4, Ephrin type-B receptor 2 (Homo sapiens); settings: at 10 µM
[10] = target: Focal adhesion kinase 1 (Homo sapiens) (UniProt Q05397); settings: at 1 µM
Sequence of Focal adhesion kinase 1 (Homo sapiens) (Q05397 2-1052 limits assumed): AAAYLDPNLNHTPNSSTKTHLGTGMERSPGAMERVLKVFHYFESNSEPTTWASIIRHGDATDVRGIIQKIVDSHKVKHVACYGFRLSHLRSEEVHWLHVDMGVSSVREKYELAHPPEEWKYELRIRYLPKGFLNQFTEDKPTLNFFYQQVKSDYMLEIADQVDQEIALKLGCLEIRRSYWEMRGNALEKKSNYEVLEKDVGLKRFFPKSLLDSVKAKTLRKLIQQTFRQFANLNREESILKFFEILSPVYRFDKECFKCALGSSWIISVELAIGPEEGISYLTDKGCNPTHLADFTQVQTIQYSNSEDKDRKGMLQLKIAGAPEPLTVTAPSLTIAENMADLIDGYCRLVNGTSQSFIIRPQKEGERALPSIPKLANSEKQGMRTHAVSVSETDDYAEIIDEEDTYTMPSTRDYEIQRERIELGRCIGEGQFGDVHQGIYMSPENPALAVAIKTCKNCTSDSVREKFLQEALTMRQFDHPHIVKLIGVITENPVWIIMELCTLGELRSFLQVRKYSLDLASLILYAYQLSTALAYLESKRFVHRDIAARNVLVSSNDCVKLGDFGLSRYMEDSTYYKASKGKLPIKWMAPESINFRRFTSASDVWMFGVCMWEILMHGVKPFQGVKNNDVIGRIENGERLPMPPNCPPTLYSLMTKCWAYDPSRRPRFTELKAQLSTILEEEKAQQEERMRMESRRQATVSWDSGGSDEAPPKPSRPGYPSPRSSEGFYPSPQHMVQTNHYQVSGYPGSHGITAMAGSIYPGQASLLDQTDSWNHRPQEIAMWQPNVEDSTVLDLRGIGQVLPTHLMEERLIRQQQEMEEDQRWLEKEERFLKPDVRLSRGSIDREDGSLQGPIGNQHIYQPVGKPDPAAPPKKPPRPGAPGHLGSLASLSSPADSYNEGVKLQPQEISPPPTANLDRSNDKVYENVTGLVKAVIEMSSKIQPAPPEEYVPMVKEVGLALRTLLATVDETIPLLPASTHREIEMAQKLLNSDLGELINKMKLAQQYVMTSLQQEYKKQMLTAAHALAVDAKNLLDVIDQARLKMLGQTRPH

SMILES | residual activity [1] [%] | residual activity [2] | residual activity [3] [%] | residual activity [4] [%] | residual activity [5] [%] | residual activity [6] [%] | residual activity [7] [%] | residual activity [8] [%] | residual activity [9] [%] | residual activity [10] [%]
c1ccc(-c2n[nH]cc2-c2ccnc3ccccc23)nc1 | 105 | 102% (inactive) | 137 | 109 | 105 | 98 | 98 |  |  | 
COc1ccc(CNc2nc(N(CCO)CCO)nc3c2ncn3C(C)C)cc1 | 77 | 113% (inactive) | 107 | 87 | 77 | 91 | 101 | 113 | 106 | 91
O=C1Nc2cc(Br)ccc2/C1=C1/Nc2ccccc2/C1=N\O | 42 | 100% (inactive) | 95 | 17 | 4 | 84 | 88 | 33 | 22 | 59
Oc1ccc(-c2nc(-c3ccc(F)cc3)c(-c3ccncc3)[nH]2)cc1 | 53 | 95% (inactive) | 117 | 103 | 41 | 114 | 72 | 94 | 43 | 117
Cc1cc(Nc2nc(-c3ccccc3)nc3ccccc23)n[nH]1 | 17 | 111% (inactive) |  | 75 | 20 | 106 | 45 | 100 | 48 | 36
COc1cc2ncc(-c3ccccc3)nc2cc1OC |  | 132% (inactive) | 90 | 125 | 123 | 88 | 85 |  |  | 139
c1ccc(-c2n[nH]c3c2oc2ccccc23)cc1 | 90 | 93% (inactive) | 100 | 100 | 116 | 90 |  |  |  | 122
CC#CC(=O)Nc1cc2c(Nc3ccc(F)c(Cl)c3)ncnc2cn1 | 98 | 115% (inactive) | 102 | 87 | 108 | 16 | 14 | 110 | 107 | 133
Nc1cccc(-c2cc3c(Oc4cccc(O)c4)ncnc3[nH]2)c1 | -1 | 105% (inactive) | 90 | 2 | -3 | 71 | 19 | 4 | -1 | 87
N#CCCc1ccc2c(c1)-c1[nH]c3ccc([N+](=O)[O-])cc3c1CC(=O)N2 | 74 |  |  |  | 77 |  | 76 |  | 67 | 50
Cc1cccc(-c2[nH]c(C(C)(C)C)nc2-c2ccc3c(c2)OCO3)n1 |  |  |  |  |  | 94 | 86 |  |  | 
Nc1nc(Nc2ccc(S(N)(=O)=O)cc2)nn1C(=S)Nc1c(F)cccc1F | -1 |  |  | 30 | 4 | 105 | 96 |  |  | 20
CC(C)n1cnc2/c(=N/c3cccc(Cl)c3)nc(NCCO)[nH]c21 | 20 | 108% (inactive) |  | 67 | 22 | 94 | 107 | 102 | 35 | 46
CCN(CC)C(=O)c1ccc(Nc2nc(OCC3CCCCC3)c3nc[nH]c3n2)cc1 | 4 | 102% (inactive) | 52 | 72 | 12 | 74 | 34 | 103 | 32 | 72
Cc1cc2ncc(-c3ccccc3)nc2cc1C | 106 | 106% (inactive) | 125 |  |  | 99 | 105 |  | 103 | 
CCN(CC)CCCCN1c2ccccc2Oc2ccc(Cl)cc21 | 117 | 106% (inactive) | 132 | 109 | 133 | 102 | 95 | 122 | 121 | 144
